Test results from the supplement of paper PMC7411054.
Counter-ions that a name gives are not always drawn.

Experiments:
Experiment in all cases: phenotypically active (imaging signature differs from DMSO and reproducible) at any of 0.3-9 uM (binary (1 = active, 0 = inactive)); higher = active
Details in all cases: treatment time: 24 h
[1] = tested on: A549-ACTB-RAB5A
Method in brief: (§1)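 Phenotypic activity depended on meeting both a deviation and a reproducibility criterion. The fifteen gene-edited A549, HepG2 and WPMY1 reporter lines were treated at 0.3, 1, 3 or 9 µM for 24 h, four wells each, then imaged live with features normalised to solvent control wells. Deviation required ≥3 of 4 wells past the 95th percentile of control Euclidean distances, and reproducibility a median replicate Pearson correlation above the 95th percentile of non-replicates.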

[2] = tested on: A549-CANX-COX4
Method in brief: as §1

[3] = tested on: A549-GM130-SQSTM1
Method in brief: as §1

[4] = tested on: A549-TP53BP1-CLTA
Method in brief: as §1

[5] = tested on: A549-TUBA1B-RELA
Method in brief: as §1

[6] = tested on: HepG2-ACTB-RAB5A
Method in brief: as §1

[7] = tested on: HepG2-CANX-COX4
Method in brief: as §1

[8] = tested on: HepG2-GM130-SQSTM1
Method in brief: as §1

[9] = tested on: HepG2-TP53BP1-CLTA
Method in brief: as §1

[10] = tested on: HepG2-TUBA1B-RELA
Method in brief: as §1

[11] = tested on: WPMY1-ACTB-RAB5A
Method in brief: as §1

[12] = tested on: WPMY1-CANX-COX4
Method in brief: as §1

[13] = tested on: WPMY1-GM130-SQSTM1
Method in brief: as §1

[14] = tested on: WPMY1-TP53BP1-CLTA
Method in brief: as §1

[15] = tested on: WPMY1-TUBA1B-RELA
Method in brief: as §1

Measured: phenotypically active

C#C[C@]1(O)CC[C@H]2[C@@H]3CCc4cc(OC5CCCC5)ccc4[C@H]3CC[C@@]21C [quinestrol]
inactive: [1] 0 | [2] 0 | [3] 0 | [4] 0 | [5] 0 | [6] 0 | [7] 0 | [8] 0 | [9] 0 | [10] 0 | [11] 0 | [12] 0 | [13] 0 | [14] 0 | [15] 0

CCCSc1nc2c(c(=O)n1-c1ccccc1)SCC2
inactive: [1] 0 | [2] 0 | [3] 0 | [4] 0 | [5] 0 | [6] 0 | [7] 0 | [8] 0 | [9] 0 | [10] 0 | [11] 0 | [12] 0 | [13] 0 | [14] 0 | [15] 0

COc1ccc(C(=O)Nc2sc3c(c2C(N)=O)CCCC3)cc1OC
inactive: [1] 0 | [2] 0 | [3] 0 | [4] 0 | [5] 0 | [6] 0 | [7] 0 | [8] 0 | [9] 0 | [10] 0 | [11] 0 | [12] 0 | [13] 0 | [14] 0 | [15] 0

N=C(N)NC(=O)Cc1c(Cl)cccc1Cl [guanfacine]
inactive: [1] 0 | [2] 0 | [3] 0 | [4] 0 | [5] 0 | [6] 0 | [7] 0 | [8] 0 | [9] 0 | [10] 0 | [11] 0 | [12] 0 | [13] 0 | [14] 0 | [15] 0

CC(C[N+](C)(C)C)OC(N)=O (stereo not given) [bethanechol]
inactive: [1] 0 | [2] 0 | [3] 0 | [4] 0 | [5] 0 | [6] 0 | [7] 0 | [8] 0 | [9] 0 | [10] 0 | [11] 0 | [12] 0 | [13] 0 | [14] 0 | [15] 0

NC(=O)c1cccc(-c2cccc(OC(=O)NC3CCCCC3)c2)c1
inactive: [1] 0 | [2] 0 | [3] 0 | [4] 0 | [5] 0 | [6] 0 | [7] 0 | [8] 0 | [9] 0 | [10] 0 | [11] 0 | [12] 0 | [13] 0 | [14] 0 | [15] 0

CCCCN1C[C@H](O)[C@@H](O)[C@H](O)[C@H]1CO [Miglustat hydrochloride]
inactive: [1] 0 | [2] 0 | [3] 0 | [4] 0 | [5] 0 | [6] 0 | [7] 0 | [8] 0 | [9] 0 | [10] 0 | [11] 0 | [12] 0 | [13] 0 | [14] 0 | [15] 0

Fc1ccc(-c2c3cccc(C(F)(F)F)c3nn2Cc2ccc(F)cc2Cl)cc1
inactive: [1] 0 | [2] 0 | [3] 0 | [4] 0 | [5] 0 | [6] 0 | [7] 0 | [8] 0 | [9] 0 | [10] 0 | [11] 0 | [12] 0 | [13] 0 | [14] 0 | [15] 0

NC(=O)OCC(COC(N)=O)c1ccccc1 [felbamate]
inactive: [1] 0 | [2] 0 | [3] 0 | [4] 0 | [5] 0 | [6] 0 | [7] 0 | [8] 0 | [9] 0 | [10] 0 | [11] 0 | [12] 0 | [13] 0 | [14] 0 | [15] 0

COc1ccc([C@@H]2CC(=O)c3c(O)cc(O)cc3O2)cc1O [Hesperetin]
inactive: [1] 0 | [2] 0 | [3] 0 | [4] 0 | [5] 0 | [6] 0 | [7] 0 | [8] 0 | [9] 0 | [10] 0 | [11] 0 | [12] 0 | [13] 0 | [14] 0 | [15] 0

CC(C(=O)Nc1cccc(/N=C/c2c(O)ccc3ccccc23)c1)c1ccccc1 (stereo not given) [Salermide]
inactive: [1] 0 | [2] 0 | [3] 0 | [4] 0 | [5] 0 | [6] 0 | [7] 0 | [8] 0 | [9] 0 | [10] 0 | [11] 0 | [12] 0 | [13] 0 | [14] 0 | [15] 0

COc1ccc([C@H]2CNC(=O)C2)cc1OC1CCCC1 [(S)-(+)-Rolipram]
inactive: [1] 0 | [2] 0 | [3] 0 | [4] 0 | [5] 0 | [6] 0 | [7] 0 | [8] 0 | [9] 0 | [10] 0 | [11] 0 | [12] 0 | [13] 0 | [14] 0 | [15] 0

CCC[C@H](N[C@@H](C)C(=O)N1[C@H](C(=O)O)C[C@@H]2CCCC[C@@H]21)C(=O)OCC [perindopril]
inactive: [1] 0 | [2] 0 | [3] 0 | [4] 0 | [5] 0 | [6] 0 | [7] 0 | [8] 0 | [9] 0 | [10] 0 | [11] 0 | [12] 0 | [13] 0 | [14] 0 | [15] 0

NC(=O)c1cccc(N)c1 [3-Aminobenzamide]
inactive: [1] 0 | [2] 0 | [3] 0 | [4] 0 | [5] 0 | [6] 0 | [7] 0 | [8] 0 | [9] 0 | [10] 0 | [11] 0 | [12] 0 | [13] 0 | [14] 0 | [15] 0

Nc1nnc(-c2cccc(Cl)c2Cl)c(N)n1 [lamotrigine]
inactive: [1] 0 | [2] 0 | [3] 0 | [4] 0 | [5] 0 | [6] 0 | [7] 0 | [8] 0 | [9] 0 | [10] 0 | [11] 0 | [12] 0 | [13] 0 | [14] 0 | [15] 0

Nc1cc(-c2ccncc2)c[nH]c1=O [amrinone]
inactive: [1] 0 | [2] 0 | [3] 0 | [4] 0 | [5] 0 | [6] 0 | [7] 0 | [8] 0 | [9] 0 | [10] 0 | [11] 0 | [12] 0 | [13] 0 | [14] 0 | [15] 0

O=C(Cn1ccnc1[N+](=O)[O-])NCc1ccccc1 [benznidazole]
inactive: [1] 0 | [2] 0 | [3] 0 | [4] 0 | [5] 0 | [6] 0 | [7] 0 | [8] 0 | [9] 0 | [10] 0 | [11] 0 | [12] 0 | [13] 0 | [14] 0 | [15] 0

CC(C)NCC(O)c1ccc(NS(C)(=O)=O)cc1 (stereo not given) [sotalol]
inactive: [1] 0 | [2] 0 | [3] 0 | [4] 0 | [5] 0 | [6] 0 | [7] 0 | [8] 0 | [9] 0 | [10] 0 | [11] 0 | [12] 0 | [13] 0 | [14] 0 | [15] 0

CN(C)CCOC(c1ccc(Cl)cc1)c1ccccn1 (stereo not given) [carbinoxamine]
inactive: [1] 0 | [2] 0 | [3] 0 | [4] 0 | [5] 0 | [6] 0 | [7] 0 | [8] 0 | [9] 0 | [10] 0 | [11] 0 | [12] 0 | [13] 0 | [14] 0 | [15] 0

C[N+]1(C)[C@@H]2C[C@@H](OC(=O)C(O)(c3cccs3)c3cccs3)C[C@H]1[C@@H]1O[C@@H]12 [Tiotropium bromide]
inactive: [1] 0 | [2] 0 | [3] 0 | [4] 0 | [5] 0 | [6] 0 | [7] 0 | [8] 0 | [9] 0 | [10] 0 | [11] 0 | [12] 0 | [13] 0 | [14] 0 | [15] 0

CC1(C)CCC(C)(C)c2cc(C3(c4ccc(C(=O)O)cc4)OCCO3)ccc21
inactive: [1] 0 | [2] 0 | [3] 0 | [4] 0 | [5] 0 | [6] 0 | [7] 0 | [8] 0 | [9] 0 | [10] 0 | [11] 0 | [12] 0 | [13] 0 | [14] 0 | [15] 0

CCOC(=O)Nc1ccc2c(c1)N(C(=O)CCN1CCOCC1)c1ccccc1S2 [moracizine]
inactive: [1] 0 | [2] 0 | [3] 0 | [4] 0 | [5] 0 | [6] 0 | [7] 0 | [8] 0 | [9] 0 | [10] 0 | [11] 0 | [12] 0 | [13] 0 | [14] 0 | [15] 0

O=S(=O)(NCCSSCCNS(=O)(=O)c1cc(Cl)ccc1Cl)c1cc(Cl)ccc1Cl
inactive: [1] 0 | [2] 0 | [3] 0 | [4] 0 | [5] 0 | [6] 0 | [7] 0 | [8] 0 | [9] 0 | [10] 0 | [11] 0 | [12] 0 | [13] 0 | [14] 0 | [15] 0

CC(C)(C)NC[C@H](O)c1ccc(O)c(CO)c1 [levalbuterol]
inactive: [1] 0 | [2] 0 | [3] 0 | [4] 0 | [5] 0 | [6] 0 | [7] 0 | [8] 0 | [9] 0 | [10] 0 | [11] 0 | [12] 0 | [13] 0 | [14] 0 | [15] 0
